Results published in ChEMBL document CHEMBL2218924, “A broad activity screen in support of a chemogenomic map for kinase signalling research and drug discovery” (Biochem J, 2013).

What was measured:
[1] = biological target: Serine/threonine-protein kinase PLK3 (Homo sapiens) (UniProt Q9H4B4); details: at 1 µM
[2] = biological target: Serine/threonine-protein kinase PLK3 (Homo sapiens) (UniProt Q9H4B4); details: at 10 µM
[3] = biological target: T1, cAMP-dependent protein kinase catalytic subunit PRKX (Homo sapiens) (UniProt P51817); details: at 1 µM
T1 sequence (whole entry): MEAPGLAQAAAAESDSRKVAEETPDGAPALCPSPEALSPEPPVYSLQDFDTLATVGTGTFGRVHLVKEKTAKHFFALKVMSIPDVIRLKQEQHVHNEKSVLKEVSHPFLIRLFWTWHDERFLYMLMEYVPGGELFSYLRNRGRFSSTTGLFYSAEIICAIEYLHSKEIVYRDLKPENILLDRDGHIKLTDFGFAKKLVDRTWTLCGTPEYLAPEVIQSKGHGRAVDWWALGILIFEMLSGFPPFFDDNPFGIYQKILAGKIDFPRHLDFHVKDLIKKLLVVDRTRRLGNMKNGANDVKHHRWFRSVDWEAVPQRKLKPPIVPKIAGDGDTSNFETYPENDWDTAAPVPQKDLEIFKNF

[4] = biological target: T1, cAMP-dependent protein kinase catalytic subunit PRKX (Homo sapiens); details: at 10 µM
[5] = biological target: Protein-tyrosine kinase 2-beta (Homo sapiens) (UniProt Q14289); details: at 1 µM
[6] = biological target: Protein-tyrosine kinase 2-beta (Homo sapiens) (UniProt Q14289); details: at 10 µM
[7] = biological target: Receptor-interacting serine/threonine-protein kinase 2 (Homo sapiens) (UniProt O43353); details: at 1 µM
[8] = biological target: Receptor-interacting serine/threonine-protein kinase 2 (Homo sapiens) (UniProt O43353); details: at 10 µM
[9] = biological target: Rho-associated protein kinase 1 (Homo sapiens) (UniProt Q13464); details: at 1 µM
Sequence of Rho-associated protein kinase 1 (Homo sapiens) (Q13464 2-1354 limits assumed): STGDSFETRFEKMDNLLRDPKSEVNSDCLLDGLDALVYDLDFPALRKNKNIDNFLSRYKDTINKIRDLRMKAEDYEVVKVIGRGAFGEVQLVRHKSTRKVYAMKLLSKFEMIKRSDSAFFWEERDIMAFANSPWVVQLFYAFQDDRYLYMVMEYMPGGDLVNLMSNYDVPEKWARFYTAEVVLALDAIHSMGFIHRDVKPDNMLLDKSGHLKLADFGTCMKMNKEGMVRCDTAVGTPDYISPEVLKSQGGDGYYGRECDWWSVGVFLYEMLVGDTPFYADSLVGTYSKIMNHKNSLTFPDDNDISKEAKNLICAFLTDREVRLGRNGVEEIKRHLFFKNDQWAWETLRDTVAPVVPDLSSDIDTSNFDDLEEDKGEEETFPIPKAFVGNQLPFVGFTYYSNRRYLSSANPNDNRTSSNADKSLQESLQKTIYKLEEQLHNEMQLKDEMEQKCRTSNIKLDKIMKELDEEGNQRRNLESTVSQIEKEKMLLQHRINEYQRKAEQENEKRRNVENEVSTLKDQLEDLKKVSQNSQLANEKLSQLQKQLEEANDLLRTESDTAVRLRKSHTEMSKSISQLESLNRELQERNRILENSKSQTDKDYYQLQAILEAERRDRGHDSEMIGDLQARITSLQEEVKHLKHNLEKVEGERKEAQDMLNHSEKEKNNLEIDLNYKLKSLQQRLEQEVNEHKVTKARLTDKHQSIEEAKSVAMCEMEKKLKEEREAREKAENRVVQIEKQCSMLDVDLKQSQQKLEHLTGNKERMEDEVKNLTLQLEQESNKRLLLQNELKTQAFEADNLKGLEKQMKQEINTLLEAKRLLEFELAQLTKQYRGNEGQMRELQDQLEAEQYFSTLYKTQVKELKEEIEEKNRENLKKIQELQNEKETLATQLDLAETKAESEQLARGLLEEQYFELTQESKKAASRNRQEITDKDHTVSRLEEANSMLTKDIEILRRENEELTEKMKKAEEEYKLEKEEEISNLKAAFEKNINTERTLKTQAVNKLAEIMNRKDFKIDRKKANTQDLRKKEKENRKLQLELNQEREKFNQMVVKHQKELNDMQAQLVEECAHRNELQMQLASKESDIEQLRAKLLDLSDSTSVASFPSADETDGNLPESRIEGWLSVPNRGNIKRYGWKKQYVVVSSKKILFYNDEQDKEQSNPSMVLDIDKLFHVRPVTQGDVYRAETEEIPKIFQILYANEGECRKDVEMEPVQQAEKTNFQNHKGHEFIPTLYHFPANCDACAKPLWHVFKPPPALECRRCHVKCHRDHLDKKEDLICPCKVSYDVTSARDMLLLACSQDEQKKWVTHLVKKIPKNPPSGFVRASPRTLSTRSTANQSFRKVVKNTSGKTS

[10] = biological target: Rho-associated protein kinase 1 (Homo sapiens) (UniProt Q13464); details: at 10 µM
[11] = biological target: Rho-associated protein kinase 2 (Homo sapiens) (UniProt O75116); details: at 1 µM
[12] = biological target: Rho-associated protein kinase 2 (Homo sapiens) (UniProt O75116); details: at 10 µM
[13] = biological target: Proto-oncogene tyrosine-protein kinase receptor Ret (Homo sapiens) (UniProt P07949); details: at 1 µM
[14] = biological target: Proto-oncogene tyrosine-protein kinase receptor Ret (Homo sapiens) (UniProt P07949); details: at 10 µM
[15] = biological target: Macrophage-stimulating protein receptor (Homo sapiens) (UniProt Q04912); details: at 1 µM
Sequence of Macrophage-stimulating protein receptor (Homo sapiens) (Q04912 25-304 limits assumed): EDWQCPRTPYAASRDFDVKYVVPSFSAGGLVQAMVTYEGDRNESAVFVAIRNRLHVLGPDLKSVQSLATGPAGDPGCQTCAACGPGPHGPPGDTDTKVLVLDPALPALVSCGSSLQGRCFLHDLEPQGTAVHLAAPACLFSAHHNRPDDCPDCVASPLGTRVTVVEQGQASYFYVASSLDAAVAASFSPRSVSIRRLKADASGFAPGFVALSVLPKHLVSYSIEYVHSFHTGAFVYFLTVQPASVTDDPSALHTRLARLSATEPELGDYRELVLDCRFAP
Sequence of Macrophage-stimulating protein receptor (Homo sapiens) (Q04912 310-1400 limits assumed): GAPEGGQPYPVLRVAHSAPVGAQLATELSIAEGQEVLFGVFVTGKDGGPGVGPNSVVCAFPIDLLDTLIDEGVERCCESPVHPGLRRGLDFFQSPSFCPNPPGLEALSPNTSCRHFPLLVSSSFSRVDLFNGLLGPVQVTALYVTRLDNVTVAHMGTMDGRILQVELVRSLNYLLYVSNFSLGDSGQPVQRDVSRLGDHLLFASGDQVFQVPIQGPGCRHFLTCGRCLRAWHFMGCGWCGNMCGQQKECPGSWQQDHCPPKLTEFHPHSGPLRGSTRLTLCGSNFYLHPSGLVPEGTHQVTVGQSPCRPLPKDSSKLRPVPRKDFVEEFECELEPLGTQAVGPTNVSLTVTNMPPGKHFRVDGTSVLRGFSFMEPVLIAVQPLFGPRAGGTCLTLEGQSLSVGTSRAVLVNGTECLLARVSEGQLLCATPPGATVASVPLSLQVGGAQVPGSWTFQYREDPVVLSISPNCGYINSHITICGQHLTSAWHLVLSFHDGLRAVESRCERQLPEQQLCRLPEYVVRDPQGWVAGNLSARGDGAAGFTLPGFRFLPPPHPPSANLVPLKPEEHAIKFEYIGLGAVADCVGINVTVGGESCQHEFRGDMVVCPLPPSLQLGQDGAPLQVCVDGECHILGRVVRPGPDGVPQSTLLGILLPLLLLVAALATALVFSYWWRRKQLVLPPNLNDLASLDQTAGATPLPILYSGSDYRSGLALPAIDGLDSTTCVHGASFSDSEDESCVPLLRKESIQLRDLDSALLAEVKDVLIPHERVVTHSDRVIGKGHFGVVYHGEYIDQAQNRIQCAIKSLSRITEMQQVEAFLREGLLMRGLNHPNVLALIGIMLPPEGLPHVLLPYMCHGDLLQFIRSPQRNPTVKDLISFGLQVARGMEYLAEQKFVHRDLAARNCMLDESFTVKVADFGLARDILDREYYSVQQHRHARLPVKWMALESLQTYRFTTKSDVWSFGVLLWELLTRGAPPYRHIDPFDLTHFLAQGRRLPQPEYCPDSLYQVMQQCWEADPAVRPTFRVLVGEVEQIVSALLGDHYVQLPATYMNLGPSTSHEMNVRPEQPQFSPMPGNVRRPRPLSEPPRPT

[16] = biological target: Macrophage-stimulating protein receptor (Homo sapiens) (UniProt Q04912); details: at 10 µM
[17] = biological target: Proto-oncogene tyrosine-protein kinase ROS (Homo sapiens) (UniProt P08922); details: at 1 µM
Sequence of Proto-oncogene tyrosine-protein kinase ROS (Homo sapiens) (P08922 whole entry): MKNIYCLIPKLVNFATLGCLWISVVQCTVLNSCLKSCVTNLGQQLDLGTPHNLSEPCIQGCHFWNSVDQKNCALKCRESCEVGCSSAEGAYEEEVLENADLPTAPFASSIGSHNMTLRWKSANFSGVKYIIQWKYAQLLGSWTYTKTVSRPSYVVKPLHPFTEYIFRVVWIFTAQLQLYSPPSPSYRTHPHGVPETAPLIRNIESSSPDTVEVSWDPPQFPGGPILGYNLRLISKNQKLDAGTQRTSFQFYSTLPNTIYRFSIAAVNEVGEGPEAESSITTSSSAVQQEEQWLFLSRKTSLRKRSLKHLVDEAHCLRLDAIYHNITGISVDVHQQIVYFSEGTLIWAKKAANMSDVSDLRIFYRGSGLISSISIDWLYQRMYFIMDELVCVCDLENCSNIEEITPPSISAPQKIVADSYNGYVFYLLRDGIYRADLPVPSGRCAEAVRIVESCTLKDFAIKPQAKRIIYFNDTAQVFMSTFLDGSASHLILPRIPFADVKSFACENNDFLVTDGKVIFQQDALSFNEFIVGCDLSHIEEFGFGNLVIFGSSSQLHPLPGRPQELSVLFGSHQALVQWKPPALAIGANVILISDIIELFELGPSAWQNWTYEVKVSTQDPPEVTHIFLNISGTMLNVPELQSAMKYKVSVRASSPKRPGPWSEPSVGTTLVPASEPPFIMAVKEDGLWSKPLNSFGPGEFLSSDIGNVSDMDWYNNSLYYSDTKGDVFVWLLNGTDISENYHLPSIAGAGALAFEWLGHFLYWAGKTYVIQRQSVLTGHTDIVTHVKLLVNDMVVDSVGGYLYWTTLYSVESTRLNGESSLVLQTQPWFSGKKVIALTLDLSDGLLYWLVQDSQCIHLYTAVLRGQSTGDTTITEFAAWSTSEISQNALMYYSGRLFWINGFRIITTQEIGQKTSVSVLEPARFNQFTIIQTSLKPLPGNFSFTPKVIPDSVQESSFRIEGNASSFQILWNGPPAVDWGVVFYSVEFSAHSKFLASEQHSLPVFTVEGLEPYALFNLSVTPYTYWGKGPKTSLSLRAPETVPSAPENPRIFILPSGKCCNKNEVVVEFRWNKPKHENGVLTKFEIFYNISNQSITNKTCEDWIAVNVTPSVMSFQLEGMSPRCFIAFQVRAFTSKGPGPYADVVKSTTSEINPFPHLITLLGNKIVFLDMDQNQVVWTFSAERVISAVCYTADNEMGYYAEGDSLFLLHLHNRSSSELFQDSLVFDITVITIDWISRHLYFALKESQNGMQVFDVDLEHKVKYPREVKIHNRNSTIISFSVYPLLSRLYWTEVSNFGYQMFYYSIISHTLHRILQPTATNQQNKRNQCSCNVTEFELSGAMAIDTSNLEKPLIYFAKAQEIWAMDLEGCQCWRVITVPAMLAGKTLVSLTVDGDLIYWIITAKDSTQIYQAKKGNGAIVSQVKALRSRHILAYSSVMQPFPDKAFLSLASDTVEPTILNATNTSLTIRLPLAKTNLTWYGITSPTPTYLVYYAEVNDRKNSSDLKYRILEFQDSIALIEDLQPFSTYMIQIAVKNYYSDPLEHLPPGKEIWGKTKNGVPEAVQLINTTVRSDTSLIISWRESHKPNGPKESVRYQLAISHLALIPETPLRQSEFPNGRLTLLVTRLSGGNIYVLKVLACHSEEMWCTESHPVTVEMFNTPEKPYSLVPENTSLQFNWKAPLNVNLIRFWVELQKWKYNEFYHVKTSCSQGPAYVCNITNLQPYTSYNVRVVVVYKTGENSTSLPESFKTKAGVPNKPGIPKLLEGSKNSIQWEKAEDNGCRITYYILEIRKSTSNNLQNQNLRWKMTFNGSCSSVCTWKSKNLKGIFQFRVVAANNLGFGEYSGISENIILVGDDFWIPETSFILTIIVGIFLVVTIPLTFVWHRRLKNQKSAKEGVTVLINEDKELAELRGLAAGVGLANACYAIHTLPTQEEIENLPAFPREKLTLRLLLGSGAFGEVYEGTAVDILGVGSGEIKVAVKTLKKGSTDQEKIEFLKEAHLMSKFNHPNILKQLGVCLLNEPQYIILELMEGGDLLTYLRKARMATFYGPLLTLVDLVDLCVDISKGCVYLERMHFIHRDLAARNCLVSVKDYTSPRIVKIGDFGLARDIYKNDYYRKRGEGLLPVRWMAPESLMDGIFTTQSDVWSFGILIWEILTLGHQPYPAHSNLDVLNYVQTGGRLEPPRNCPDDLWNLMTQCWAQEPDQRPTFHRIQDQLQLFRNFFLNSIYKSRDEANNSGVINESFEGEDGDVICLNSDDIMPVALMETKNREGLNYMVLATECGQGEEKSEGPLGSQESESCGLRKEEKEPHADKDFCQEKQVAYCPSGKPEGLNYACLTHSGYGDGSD

[18] = biological target: Proto-oncogene tyrosine-protein kinase ROS (Homo sapiens) (UniProt P08922); details: at 10 µM
[19] = biological target: T2, Tyrosine-protein kinase receptor TYRO3 (Homo sapiens) (UniProt Q06418); details: at 1 µM
T2 sequence (whole entry): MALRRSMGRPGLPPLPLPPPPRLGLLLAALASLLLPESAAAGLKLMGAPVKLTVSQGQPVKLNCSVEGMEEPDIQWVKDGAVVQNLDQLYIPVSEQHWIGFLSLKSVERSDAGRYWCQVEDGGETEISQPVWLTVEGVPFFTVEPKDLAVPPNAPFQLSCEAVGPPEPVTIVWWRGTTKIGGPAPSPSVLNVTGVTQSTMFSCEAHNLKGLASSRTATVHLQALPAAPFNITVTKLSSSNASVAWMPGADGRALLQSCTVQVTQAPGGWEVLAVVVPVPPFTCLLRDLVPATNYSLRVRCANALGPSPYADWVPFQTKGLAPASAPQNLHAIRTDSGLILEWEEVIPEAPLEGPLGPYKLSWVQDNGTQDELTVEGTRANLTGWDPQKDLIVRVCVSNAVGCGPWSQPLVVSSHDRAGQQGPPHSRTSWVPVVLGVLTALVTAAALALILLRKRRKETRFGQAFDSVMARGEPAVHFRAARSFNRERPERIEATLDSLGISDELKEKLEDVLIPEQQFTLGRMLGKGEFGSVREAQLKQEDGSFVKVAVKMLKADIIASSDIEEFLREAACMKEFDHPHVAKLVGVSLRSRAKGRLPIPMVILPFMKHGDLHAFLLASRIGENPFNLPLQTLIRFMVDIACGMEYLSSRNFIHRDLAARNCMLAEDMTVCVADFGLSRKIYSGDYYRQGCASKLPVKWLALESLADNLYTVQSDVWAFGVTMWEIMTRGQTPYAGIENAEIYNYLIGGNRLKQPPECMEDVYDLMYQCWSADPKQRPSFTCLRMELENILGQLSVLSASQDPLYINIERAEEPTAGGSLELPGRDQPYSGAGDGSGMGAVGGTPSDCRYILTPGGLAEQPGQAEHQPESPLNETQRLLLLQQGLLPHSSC

[20] = biological target: T2, Tyrosine-protein kinase receptor TYRO3 (Homo sapiens); details: at 10 µM

| Structure (SMILES) | residual activity [1] | residual activity [2] [%] | residual activity [3] [%] | residual activity [4] [%] | residual activity [5] [%] | residual activity [6] [%] | residual activity [7] [%] | residual activity [8] [%] | residual activity [9] [%] | residual activity [10] [%] | residual activity [11] [%] | residual activity [12] [%] | residual activity [13] [%] | residual activity [14] [%] | residual activity [15] [%] | residual activity [16] [%] | residual activity [17] [%] | residual activity [18] [%] | residual activity [19] [%] | residual activity [20] [%] |
| --- | --- | --- | --- | --- | --- | --- | --- | --- | --- | --- | --- | --- | --- | --- | --- | --- | --- | --- | --- | --- |
| O=C(O)c1ccc2c3c1cccc3c(=O)n1c3ccccc3nc21 | 106% (inactive) | 98 | 84 | 68 | 88 | 42 | 96 | 82 | 113 | 80 | 119 | 107 | 97 | 61 | 106 | 109 | 109 | 101 | 98 | 88 |
| COc1cc2ncnc(Nc3ccc(O)c(Br)c3)c2cc1OC | 92% (inactive) | 88 | 90 | 66 | 85 | 42 | 20 | 8 | 116 | 102 | 39 | 40 | 23 | 1 | 90 | 50 | 88 | 84 | 38 | 4 |
| O=Nc1c(-c2c(O)[nH]c3ccccc23)[nH]c2ccccc12 | 96% (inactive) | 91 | 48 | 33 | 14 | 2 | 60 | 27 | 108 | 92 | 85 | 82 | 1 | 0 | 86 | 71 | 105 | 88 | 62 | 15 |
| COc1ccc(CNc2nc(N(CCO)CCO)nc3c2ncn3C(C)C)cc1 | 97% (inactive) | 95 | 95 | 101 | 83 | 85 | 83 | 78 | 121 | 109 | 91 | 96 | 108 | 97 | 76 | 85 | 96 | 85 | 116 | 97 |
| N#C/C(=C(\N)Sc1ccc(N)cc1)c1ccccc1C(F)(F)F | 101% (inactive) | 90 | 95 | 109 | 100 | 97 | 93 | 98 | 110 | 103 | 102 | 95 | 109 | 90 | 88 | 83 | 100 | 89 | 103 | 98 |
| COc1ccc(C(=O)Nc2sc3c(c2C(N)=O)CCCC3)cc1OC | 90% (inactive) | 91 | 80 | 95 | 121 | 89 | 79 | 71 | 101 | 119 | 96 | 80 | 93 | 113 | 99 | 73 | 96 | 97 | 86 | 96 |
| CC[n+]1c(/C=C/N(C)c2ccccc2)n(-c2ccccc2)c2ccc(-c3nc4ccccc4s3)cc21 | 99% (inactive) | 103 | 108 | 63 | 139 | 83 | 93 | 88 | 110 | 102 | 103 | 93 | 96 | 100 | 97 | 57 | 105 | 102 | 99 | 72 |
| COc1ccc(S(=O)(=O)N(CCO)c2ccccc2CN(C)C/C=C/c2ccc(Cl)cc2)cc1 | 87% (inactive) | 96 | 88 | 51 | 109 | 96 | 92 | 91 | 134 | 124 | 100 | 91 | 105 | 87 | 90 | 88 | 105 | 87 | 113 | 112 |
| CCN(CC)CCCCN1c2ccccc2Oc2ccc(Cl)cc21 | 101% (inactive) | 99 | 109 | 101 | 131 | 115 | 105 | 85 | 113 | 121 | 110 | 91 | 108 | 117 | 105 | 91 | 100 | 101 | 108 | 108 |
| O=c1c2ccccc2[nH]c(=S)n1CCN1CCC(=C(c2ccc(F)cc2)c2ccc(F)cc2)CC1 | 98% (inactive) | 89 | 87 | 52 | 136 | 91 | 100 | 101 | 114 | 127 | 109 | 86 | 104 | 108 | 72 | 78 | 98 | 99 | 82 | 102 |
| O=C1Nc2ccc(Br)cc2/C1=C\c1cc2c([nH]1)CCCC2 |  |  | 113 | 102 | 75 | 49 |  |  | 119 | 116 | 101 | 82 | 74 | 69 | 116 | 84 |  | 80 |  |  |
| Cc1cccc(-c2[nH]c(C(C)(C)C)nc2-c2ccc3c(c2)OCO3)n1 | 98% (inactive) | 88 |  |  |  | 103 | 59 | 21 |  |  | 103 | 82 | 98 | 107 |  |  | 91 | 94 | 97 |  |
| CC#CC(=O)Nc1cc2c(Nc3ccc(F)c(Cl)c3)ncnc2cn1 | 96% (inactive) | 82 | 100 | 93 | 120 |  | 82 | 60 | 99 | 116 | 92 | 77 | 100 | 104 | 101 | 76 | 94 | 92 | 85 | 82 |
| CO[C@H]1C[C@@H]2CC[C@@H](C)[C@@](O)(O2)C(=O)C(=O)N2CCCC[C@H]2C(=O)O[C@H]([C@H](C)C[C@@H]2CC[C@@H](O)[C@H](OC)C2)CC(=O)[C@H](C)/C=C(\C)[C@@H](O)[C@@H](OC)C(=O)[C@H](C)C[C@H](C)/C=C/C=C/C=C/1C | 93% (inactive) | 94 | 98 | 94 | 119 | 99 | 84 | 84 | 127 | 140 | 99 | 92 | 102 | 107 | 99 | 80 | 90 | 92 | 94 | 118 |
| COc1cc2ncnc(Nc3ccc(NC(=O)c4ccccc4)cc3)c2cc1OC | 102% (inactive) | 97 |  | 91 | 134 | 75 | 110 | 77 |  |  |  | 82 | 56 | 12 | 87 | 74 | 109 | 102 | 94 | 76 |
| CO[C@@H]1[C@H](N(C)C(=O)c2ccccc2)C[C@H]2O[C@]1(C)n1c3ccccc3c3c4c(c5c6ccccc6n2c5c31)C(=O)NC4 | 95% (inactive) | 92 | 24 | 12 | 16 | 10 | 88 | 70 | 110 | 115 | 79 | 57 | 8 | 5 | 47 | 56 | 63 | 50 |  | 84 |
| c1ccc(-c2n[nH]c3c2oc2ccccc23)cc1 | 100% (inactive) | 90 | 88 | 94 |  |  | 97 | 64 | 114 | 126 | 97 | 75 | 74 | 47 | 58 | 73 | 97 | 93 | 79 | 62 |
| CC(=O)c1ccc(N2CCOCC2)cc1O | 90% (inactive) | 92 | 106 | 95 |  | 103 | 95 | 81 |  |  | 92 | 87 | 99 | 109 | 91 | 77 | 94 | 98 | 86 | 106 |
| O=C1NC(=O)c2c1c1c3ccccc3[nH]c1c1[nH]c3cc(Br)ccc3c21 | 96% (inactive) | 83 | 85 | 77 | 71 | 84 | 92 | 93 | 112 | 93 | 93 | 89 | 91 | 77 | 79 | 83 | 102 | 96 | 110 | 98 |
| Cc1cc2ncc(-c3ccccc3)nc2cc1C | 87% (inactive) | 92 | 108 | 97 | 126 | 101 | 108 | 82 |  |  | 100 | 94 | 96 | 104 | 92 | 79 | 101 | 100 |  |  |
| c1ccc2c(-c3ccncc3)c[nH]c2c1 | 91% (inactive) | 94 | 48 | 16 |  | 93 | 87 | 59 |  | 78 | 37 | 6 | 103 | 101 | 96 | 65 | 88 | 92 | 91 | 97 |
| Nc1ccc2ncnc(NCCc3ccc(Oc4ccccc4)cc3)c2c1 | 102% (inactive) | 96 | 109 | 58 | 88 | 72 | 102 | 88 | 106 | 100 | 110 | 94 | 76 | 55 | 82 | 70 | 107 | 100 | 113 | 100 |
